Experimental data published in PubChem BioAssay AID652042 (Broad Institute, 2013).
About 350 (32%) of roughly 1,100 compounds were called active. These entries were drawn from the full list. Results with a measured potency or affinity are listed apart. A number with no mark means an inactive call. No rule for the calls is given here.

Assay: CEM21 lymphoblast cell cytotoxicity, dose response, cytotoxicity control for viral fusion inhibitor project, CellTiter-Glo luminescence, cherry-picked (AID 652042)
Conditions: CEM21 cells viability, CellTiter-Glo ATP luminescence, 24 h; series mostly up to 35 µM; activity change, negative = cytotoxicity: at the top concentration

Row | SMILES | activity change, negative = cytotoxicity [%]
1 | CN(C)C(=O)C[C@@H]1C[C@H]2c3cc(NS(=O)(=O)c4ccc(F)cc4)ccc3O[C@H]2[C@H](CO)O1 | -7.21
2 | O=C(CN1CCN(Cc2ccc(Cl)cc2)C1=O)NCCCN1CCN(c2ccc(F)cc2)CC1 | -15.2
3 | Clc1ccc(-c2csc3ncnc(NCCN4CCOCC4)c23)cc1 | -7.06
4 | CC(C)CN(C(=O)c1ccc(S(=O)(=O)N2CCCCC2)cc1)C1CCS(=O)(=O)C1 (configuration not stated) | 1.04
5 | CC[C@@]12C(=O)N(c3ccc(C)cc3)C(=O)N1[C@H](c1ccc(Br)cc1)[C@@H]1C(=O)N(C(C)(C)C)C(=O)[C@@H]12 | -10.3
6 | O=c1[nH]c(=O)n([C@H]2C[C@H](O)[C@@H](CO)O2)cc1F | -12
7 | COc1ccc(C(O)(C2CCCCC2)C(CN2CCOCC2)c2ccccc2)cc1 (configuration not stated) | -24.5
8 | CCOc1ccc(C(=O)C2CCN(CC(=O)Nc3ccccc3N3CCOCC3)CC2)cc1 | -23.5
9 | CCOc1ccc(OCc2cccc(C(=O)N3CCOCC3)c2)cc1 | -3.5
10 | CC(C)(COC(=O)C(c1ccccc1)c1ccccc1)CN1CCOCC1 | -1.1
11 | CCCNC(=O)c1ccccc1NC(=O)c1ccccc1N(C)S(=O)(=O)c1ccccc1 | -20.5
12 | Cc1[nH]nc2ncc(C(=O)c3ccccc3O)cc12 | -15.7
13 | O=C(CCC(=O)N1CCN(S(=O)(=O)c2ccc3ccccc3c2)CC1)Nc1cc(Cl)cc(Cl)c1 | -20.9
14 | CCN1CCN(S(=O)(=O)c2ccc(Cl)c(C(=O)Nc3ccccc3N3CCCC3)c2)CC1 | -8.82
15 | CCCCCCc1nc2ccccc2c(=O)n1NC(=O)c1c(O)c2c(n(CC(C)C)c1=O)CCCC2 | -24.4
16 | CC[C@@]12C(=O)N(c3cccc(Br)c3)C(=O)N1[C@H](c1ccc(OC)cc1)[C@@H]1C(=O)N(C(C)(C)C)C(=O)[C@@H]12 | -0.201
17 | CN(Cc1ccc(Cl)cc1Cl)C(=O)c1cccc(S(=O)(=O)N2CCN(c3ccccc3)CC2)c1 | -6.85
18 | Cc1ccc(C)c(-n2cc(CNCCCn3cccn3)c(-c3ccccc3)n2)c1 | -22.4
19 | O=C1NCCN(Cc2cccc(Oc3ccccc3)c2)C1CC(=O)N1CCCCC1 (configuration not stated) | -2.45
20 | Cc1cc(Cl)c(S(=O)(=O)N2CCCC2)cc1OCC(=O)NC1CCCCC1 | -14.6
21 | Cc1cc(Cl)c(S(=O)(=O)N2CCSCC2)cc1OCC(=O)NC1CCCCC1 | -7.4
22 | CN(C)CCn1c(=O)n(-c2cccc(Cl)c2)c(=O)c2c3c(sc21)CCCCC3 | -6.49
23 | CCC(C)NS(=O)(=O)c1ccc(S(=O)(=O)N2CCCC3(CCCCC3)C2)cc1 (configuration not stated) | -24.4
24 | O=C(COC(=O)c1ncc(Cl)c(Cl)c1Cl)NCc1cccs1 | -5.63

Row | SMILES | activity change, negative = cytotoxicity [%]
25 | Cc1nc2ccccc2c2c1CC(C(C)(Cl)Br)O2 (configuration not stated) | -20.6
26 | COc1cc2oc(=O)cc(-c3ccc(-c4ccc(CO)cc4)cc3)c2c(OC)c1OC | -6.13
27 | COc1ccccc1N/C(N)=N/c1nc(CSc2ccc(C)cc2)cc(=O)[nH]1 | -3.89
28 | C=CCN=C1NN=C(c2cc(C)n(CCOC)c2C)CS1 | -14.8
29 | CN1C(=O)c2cc(NS(=O)(=O)c3ccccc3F)ccc2OC[C@@H]2O[C@H](CC(=O)NC3Cc4ccccc4C3)CC[C@@H]21 | -17.1
30 | Cn1c(C(=O)NCCCN2CCN(c3ccccc3F)CC2)cc2c(=O)[nH]c3ccccc3c21 | -14
31 | Cc1cccc(/C=N\Nc2cn[nH]c(=O)c2Cl)c1 | -9.97
32 | COC(=O)[C@]1(C)N[C@H](CN(C)C(=O)Nc2ccc(Cl)cc2)[C@@H]2C(=O)N(Cc3ccccc3)C(=O)[C@@H]21 | -16.4
33 | COCCn1nnnc1CN(CCc1ccccc1)Cc1cc2cc(OC)ccc2[nH]c1=O | -11.6
34 | COc1ccc2[nH]c(=O)c(CN(Cc3cccs3)Cc3nnnn3Cc3ccccc3)cc2c1 | -12.9
35 | Cc1cc(NC(=O)CCC(=O)N(C2CC2)C2(C(=O)NC3CCCC3)CCC(C)CC2)no1 (configuration not stated) | -0.639
36 | CCOC(=O)CN1CCCc2nc(C)c(C)cc21 | 1.49
37 | Cn1c(SCc2nc(-c3ccc(Cl)cc3)no2)nnc1-c1cccs1 | -9.46
38 | CCNc1ncnc2c1cnn2C1CCCO1 (configuration not stated) | 12.2
39 | COc1cc(CNCc2ccc(OC)c3ccccc23)cc(OC)c1OC | -20
40 | COc1cc(OC)cc(C(=O)N[C@H](C(=O)NCCc2c[nH]c3ccccc23)C(C)C)c1 | -2.28
41 | N#Cc1c(NCc2ccccc2)ccnc1NCc1cccnc1 | -4.41
42 | Cc1nc2ccccc2nc(C)c1=NOCc1cccc(Cl)c1 | -18.9
43 | Cc1ccc(C(=O)Nc2cnc3ccccc3c2)cc1 | -5.04
44 | COc1ccc(-c2nn(C)c(=O)c3ccccc23)cc1NC(=O)Cn1nc(C)c2ccccc2c1=O | -6.97
45 | COc1ccc(-c2c(C)nn3c(C(F)(F)F)cc(C)nc23)cc1 | -1.04
46 | C=CCNc1nc2c(c(=O)n(C)c(=O)n2C)n1CCCCCC | -17.9
47 | O=C(CNC(=O)c1cccc(-n2cccc2)c1)Nc1ccccc1Br | 1.95
